Screens from PubChem BioAssay.
HepG2 tox – kills HepG2 cells in TGF-b inhibitor counter-screen. HepG2 CAGA-GFP viability, ATP luminescence, 18 h. Potency, µM (titrated, usually from 46.1 µM), inactives show at the top dose activity change, negative = cytotoxicity, most hits filed as cytotoxic. actives 0.76% (n = 410,000)
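HepG2 CAGA-GFP cells (1000/well, DMEM with 1% FBS) received compound, then TGF-beta at 500 pg/mL final, and were incubated 18 hours at 37 degrees C. Viability was read by CellTiter-Glo luminescence. Media-only wells were set as complete cell-killing and DMSO as no toxicity.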
TDP1 cell CPT – DT40-hTDP1 cell growth loss with CPT; actives 12% (n = 420,000); Potency, µM (series often up to 46.2 µM), without a hit: at the top dose activity change, negative = growth inhibition, most hits filed as inhibitors; chicken DT40 Tdp1-/-;hTDP1 cells + 20 nM CPT, ATP luminescence, 48 h; note: % is set by controls: 0 for no effect and ±100 for the full control effect; nearly all actives have a fitted effect of over 55% in size
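Chicken DT40 Tdp1-/- cells stably complemented with human TDP1 were seeded at 400 cells/well in medium containing 20 nM camptothecin, exposed to pin-transferred compounds, and grown at 37 °C for at least 48 hr. Viability was read as ATP luminescence.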
TGFb SMAD3 inh – blocks TGF-b signaling; HepG2 CAGA-GFP TGF-b/SMAD3 reporter, GFP fluorescence, 18 h; TGF-beta stimulated, 500 pg/mL final; Potency, µM (highest dose often 46.1 µM), for the others: at the highest dose activity, negative = inhibition, most hits filed as inhibitors; actives 1.2% (n = 410,000); AID 588855; note: % is set by controls: 0 for no effect and ±100 for the full control effect; nearly all actives have a fitted effect of over 65% in size
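Using HEPG2 CAGA-GFP reporter cells at 1000 cells/well, we pinned test compounds, stimulated with recombinant TGF-beta (500 pg/mL final) and measured total well GFP after 18 h.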
HT1080 IDH1KD tx – toxicity to HT-1080 IDH1 knockdown cells (counter line). HT-1080 IDH1 knockdown viability, ATP luminescence, 48 h. Potency, µM (highest dose often 46.1 µM), without a hit: at the top dose activity, negative = toxicity, usual class: cytotoxic. actives 2% (n = 360,000). AID 686971;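 note: 0% = DMSO wells and -100% = cell-free medium wells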
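Luminescent ATP read-out (CellTiter-Glo, 10 min at room temperature) after 48 h compound exposure at 37 °C gave viability of IDH1-knockdown HT-1080 cells. Activity was normalised to DMSO and cell-free wells, then fitted as concentration-response curves.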
DT40 TDP1 no CPT – qHTS for Inhibitors of human tyrosyl-DNA phosphodiesterase 1 (TDP1): qHTS in cells in absence of CPT. DT40 Tdp1-/- hTDP1 cells, no CPT, ATP luminescence, 48 h. Potency, µM (titrated, usually from 46.2 µM), for inactives: at the highest dose activity change, negative = growth inhibition, actives largely listed as inhibitors. actives 15% (n = 420,000). AID 686978, 2013; note: % is set by controls: 0 for no effect and ±100 for the full control effect; nearly all actives have a fitted effect of over 55% in size
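Chicken DT40 Tdp1-/- cells complemented with human TDP1, screened without camptothecin (DMSO vehicle only), 400 cells/well. Compounds pin-transferred, cells incubated at 37 °C for at least 48 hr. Growth read as ATP-dependent luminescence (CellTiter-Glo, 30 min at RT).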
HT1080NT lethal – kills 2HG-producing HT-1080-NT fibrosarcoma cells. AID 686970. actives 1.6% (n = 360,000). Potency, µM (doses to about 46.1 µM), for inactives: top-dose activity, negative = less viability, hits mostly cytotoxic. HT-1080-NT fibrosarcoma viability, CellTiter-Glo ATP luminescence, 48 h;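 note: NT is the 2HG producing partner of a matched IDH1 knockdown line; 0% = DMSO-treated cells and -100% = media-only wells without cells; nearly all actives have a fitted effect of over 55% in size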
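HT-1080-NT fibrosarcoma cells (2HG-overproducing), 750 cells/well in RPMI with 5% FBS, dosed after 2 h and incubated 48 h at 37C. CellTiter-Glo luminescence normalized to DMSO and no-cell wells; concentration-response curves fitted and classed.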
The depositor's hits bear a star; ? = inconclusive; nt = no result shown; [ ] = dose if it differs, or a comment. Sampled rows, rich in hits. Any-hit rate of the full collection: about 17%. Calls come from the whole dose curve; as a rule, active = well fitted curve in the direction sought with a large enough effect; inconclusive = small, poorly fitted or top-dose-only effect, or another doubt; inactive = no such curve, though single readings can be large; an effect the other way counts as inactive or inconclusive. Potency is the fitted concentration of half-maximal effect.

SMILES | HepG2 tox | TDP1 cell CPT | TGFb SMAD3 inh | HT1080 IDH1KD tx | DT40 TDP1 no CPT | HT1080NT lethal
COc1ccc(NC(=O)c2sc(=O)n(Cc3ccccc3C#N)c2C)cc1OC | 6% | ? | -3% | -4% | ? | 5%
O=C1CN(C(=O)COC(=O)c2ccc(Br)o2)c2ccccc2N1 | 0% | 9% | 18% | 9% | 3% | 6%
COc1ccc(-c2nc3ccccc3c(=O)n2N)cc1 | -4% | -3% | -7% | -1% | -23% | 15%
C[C@H]1NC(=O)[C@]2(C)[C@@H](c3ccccc3)[C@H]3COc4ccccc4[C@H]3N2C1=O | -18% | -3% | 3% | -5% | -4% | -7%
N#CC1c2ccccc2C=CN1C(=O)N(c1ccccc1)c1ccccc1 (centres undefined) | 11µM* | ? | 8.9µM* | ? | ? | ?
COc1ccccc1Nc1sc(C(=O)c2ccc(F)cc2)c(N)c1S(=O)(=O)c1ccc(C)cc1 | -1% | nt | 8% | nt | nt | nt
O=C(C[C@H]1C/C=C\CC[C@@H](Cc2ccc(F)cc2)C(=O)O[C@@H](c2ccccc2)CNC1=O)N[C@H](CO)Cc1ccccc1 | -38% | 18µM* | ? | -21% | ? | ?
COc1ccc2cc(CNCc3nonc3C)c(N3CCCC(CO)C3)nc2c1 (centres undefined) | nt | 15%[9.04 µM] | nt | nt | -13% | nt
Cc1cc(NC(=O)C(C)SCC(=O)Nc2ccccc2C(C)(C)C)no1 (centres undefined) | 4% | ? | ? | 9% | 15µM* | 10%
Cc1ccc(C(C(=O)NC2CCCCC2)N(C(=O)CCCC(=O)Nc2ccccn2)c2ccc3c(c2)OCCO3)cc1 (centres undefined) | -1% | -24% | -1% | 1% | 6% | 13%
COc1ccccc1OCC(=O)N1CCN(C(=O)COc2ccccc2OC)CC1 | 4% | 8% | 7% | 6% | 6% | 2%
Cc1ccc(C(=O)Nc2sc(C)c(C)c2C(=O)c2ccccc2)cc1 | -1% | 16µM* | -6% | 10% | ? | 1%
O=C(NCCCNC(=O)c1cccs1)c1cccs1 | -93% | 8.2µM* | 1% | 3% | 9.2µM* | 5%
O=C(N/N=C/c1cccs1)c1n[nH]c2c1CCC2 | 0% | 4.1µM* | -29% | 6.5µM* | 3.7µM* | 7.3µM*
CCN1C(=NCCc2ccc([N+](=O)[O-])cc2)N[C@@H](c2ccccc2)[C@H](C(=O)OC)[C@H]1C | -11% | ? | 19% | 0% | 15µM* | -10%
CC(=O)N1c2ccc(S(=O)(=O)NCC3CCC(C(=O)NCCC(C)C)CC3)cc2CC1C (centres undefined) | -23% | 15µM* | 1% | nt | 16µM* | nt
Cc1ccc(NC(=O)c2nc(SCc3ccccc3F)ncc2Cl)cc1 | 3% | -14% | 1% | nt | -7% | nt
COCC(=O)Nc1ccc2c(c1)OCC(=O)N2Cc1ccccc1F | -8% | -8% | -2% | 3% | 4% | 13%
CC(C)c1cc(/C=C(\C#N)C(=O)NCCCc2ccccc2)cc(C(C)C)c1O | nt | 21µM* | nt | nt | 21µM* | nt
COc1ccc(CCNC(=O)Cn2cc(S(=O)(=O)Cc3cccc(Cl)c3)c3ccccc32)cc1OC | 2% | ? | ? | nt | 18µM* | nt
CC(C)(C)c1ccc(C(=O)N2CCC(C(=O)c3ccccc3)CC2)cc1 | -34% | 18µM* | ? | -18% | 21µM* | -13%
Cc1ccc(NC(=O)c2cccc(S(=O)(=O)N3CCN(c4ccccc4)CC3)c2)nc1 | -3% | 21µM* | -14% | -23% | 21µM* | -20%
COCc1ccc(CN2Cc3ccccc3OC(c3ccccc3F)C2)o1 (centres undefined) | nt | 4%[9.04 µM] | nt | nt | -30% | nt
COc1cc(CN2CCNC(=O)C2CC(=O)NC2CCCC2)cc(OC)c1 (centres undefined) | -40% | 1% | 0% | 4% | -7% | -1%
Cc1ccc(-n2c(SCC(=O)N3CCC(C)CC3)nc3c([nH]c4ccccc43)c2=O)cc1 | -9% | -24% | -5% | nt | -23% | nt
SMILES | HepG2 tox | TDP1 cell CPT | TGFb SMAD3 inh | HT1080 IDH1KD tx | DT40 TDP1 no CPT | HT1080NT lethal
CC(C)[C@H]1COCCS(=O)(=O)N1Cc1cccc([N+](=O)[O-])c1 | -37% | ? | -6% | nt | ? | nt
CCOC(=O)C1CCN(C(=O)Cc2ccc(OC)c(OC)c2)CC1 | 23% | -2% | 6% | 1% | -20% | -4%
Cc1cccc(-c2noc(CNC(=O)c3ccccc3Br)n2)c1 | -14% | -17% | 0% | nt | ? | nt
Cc1oc(-c2cccc3ccccc23)nc1CN1CCN(c2ncnc3ccccc23)CC1 | 6% | 16µM* | -23% | ? | 12µM* | ?
Cc1ccc(CNC(=O)c2cc(NS(=O)(=O)c3ccc(C)cc3)ccn2)cc1 | -1% | 5% | -31% | nt | 8% | nt
COc1cccc(NC(=O)Nc2cc(Cl)ccc2C)c1 | -4% | ? | -13% | -5% | ? | -11%
CCOC(=O)/C=C/C(=O)Nc1ccc(S(=O)(=O)N2CCc3ccccc32)cc1 | -11% | 23µM* | -26% | -10% | 15µM* | -8%
S=c1[nH]nc(COc2ccccc2)n1-c1ccc(Cl)cc1 | 4% | 14% | -6% | 0% | 23µM* | 2%
COC(=O)c1ccc2nc(-c3ccc(Cl)cc3)c(Cc3cccc(Cl)c3)n2c1 | nt | ? | nt | 0% | 18µM* | -3%
Cc1ccc2c(c1)c(C)c(C)n2CC(O)CN1CCCCC1C (centres undefined) | -19% | ? | 0% | -20% | ? | -25%
CC(=O)Nc1cc(N=Cc2ccc(O)cc2O)c(Cl)cc1Cl | -59% | ? | ? | 18µM* | ? | ?
COc1ccc(CN2C(=O)CNC2=S)cc1 | 0% | -7% | 0% | 1% | 8% | -3%
CCc1nc2c(OCc3ccc(OC(F)F)cc3)cccn2c1N(C)C(=O)c1ccc(OC)cc1 | -32% | 18µM* | -1% | ? | 13µM* | ?
O=C(NCc1ccncc1)C1Cc2c(-c3ccc(Cl)cc3)ccnc2O1 (centres undefined) | 0% | ? | 21% | -26% | ? | -4%
CN(C)c1ccc(/C=C2\C=Cc3cc(N)ccc32)cc1 | -8% | ? | 6% | nt | 11µM* | nt
COc1ccccc1-c1cc(NC=O)c2ncc(-c3cccc(C(C)=O)c3)n2c1 | -41% | 6.5µM* | -26% | ? | 7.3µM* | ?
